The record followed here is PubChem BioAssay (NCATS).

Experiment [1] concerns the target Glutathione peroxidase 1 (Homo sapiens) (UniProt P07203). The experiment can be described thus: Primary qHTS Assay for Inhibitors of Recombinant Selenoprotein Glutathione Peroxidase 1 (GPX1) (AID 1845191). Note: nearly all actives have a fitted effect of over 65% in size. In a few lines:
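NADPH consumption tracked by fluorescence at 340/450 nm between t=0 and t=15 min, room temperature. Final mix: 10 nM GPX1, 100 nM glutathione reductase, 1 mM GSH, 0.5 mM NADPH, 0.5 mM cumene hydroperoxide, 0.01% BSA; 30 min compound–enzyme preincubation.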
(Quantitative high-throughput screening tests each substance at several concentrations.)

In experiment [2] the target is Phospholipid hydroperoxide glutathione peroxidase GPX4 (Homo sapiens) (UniProt P36969). The experiment can be described thus: Primary qHTS Assay for Inhibitors of Recombinant Selenoprotein Glutathione Peroxidase 4 (GPX4) (AID 1845192). Note: series mostly up to about 50 µM; nearly all actives have a fitted effect of over 65% in size. In a few lines: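 NADPH consumption followed by fluorescence at 340/450 nm, t=0 and after 15 min at room temperature. Reaction started with cumene hydroperoxide (0.5 mM final) after 30 min compound–GPX4 preincubation; final 200 nM GPX4, 100 nM GR, 1 mM GSH, 0.5 mM NADPH.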

A short description of experiment [3]: Quantitative High-Throughput drug screen in 47 multiple myeloma cell lines against the NCATS MIPE library collection: EJM_DSMZ cell viability assay (AID 1918926; note: nearly all actives have a fitted effect of over 30% in size; note: potency is the fitted concentration of half-maximal effect). In a few lines: (§1)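 Approved and investigational drugs from MIPE 4.0 were added by pin tool to 500 cells per well. After 48 hours at 37C, ATP-based CellTiter-Glo luminescence indicated remaining viability.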

Experiment [4] in a line: Quantitative High-Throughput drug screen in 47 multiple myeloma cell lines against the NCATS MIPE library collection: ARP1_JJKsccF8 cell viability assay (AID 1918928; note: nearly all actives have a fitted effect of over 40% in size; note: potency is the fitted concentration of half-maximal effect). In a few lines: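 Each line was plated at 500 cells/well and treated 48 h with library drugs. Viability came from CellTiter-Glo luminescence relative to DMSO and cell-free medium controls.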
Experiment [5] in a line: Quantitative High-Throughput drug screen in 47 multiple myeloma cell lines against the NCATS MIPE library collection: ARD_JJKsccE7 cell viability assay (AID 1918929; note: potency is the fitted concentration of half-maximal effect). In a few lines: as §1
Experiment [6] can be described thus: Quantitative High-Throughput drug screen in 47 multiple myeloma cell lines against the NCATS MIPE library collection: FR4_PLB cell viability assay (AID 1918924; note: nearly all actives have a fitted effect of over 35% in size; note: potency is the fitted concentration of half-maximal effect). In a few lines: as §1
Experiment [7] is described as follows: Quantitative High-Throughput drug screen in 47 multiple myeloma cell lines against the NCATS MIPE library collection: Delta47_JCRB cell viability assay (AID 1918925; note: nearly all actives have a fitted effect of over 45% in size; note: potency is the fitted concentration of half-maximal effect). In a few lines:
as §1

A short description of experiment [8]: Quantitative High-Throughput drug screen in 47 multiple myeloma cell lines against the NCATS MIPE library collection: AMO1_DSMZ cell viability assay (AID 1918927; note: nearly all actives have a fitted effect of over 30% in size; note: potency is the fitted concentration of half-maximal effect). In a few lines:
as §1

The target in experiment [9] is Luciferin 4-monooxygenase (Photinus pyralis) (UniProt P08659). Kind of experiment: Primary firefly luciferase (FLuc) qHTS assay for identification of artifact compounds. (AID 1845220). Note: nearly all actives have a fitted effect of over 60% in size. In a few lines: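 Cell-free, 1536-well qHTS. Buffer pH 7.6 with 0.01% Tween-20 and 0.05% BSA; 10 uM D-luciferin, 10 uM ATP; 10 nM P. pyralis luciferase; luminescence after 5 min.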
Experiment [10] has as its system Nanoluciferase (engineered Oplophorus gracilirostris luciferase). Kind of experiment: Primary Nanoluciferase (NLuc) qHTS assay for identification of artifact compounds. (AID 1845222). Note: series mostly up to about 54 µM. In a few lines: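 Compounds are pinned into diluted (1:55) conditioned medium of NLuc-expressing S16 cells and held 15 min at room temperature protected from light. Nano-Glo substrate follows, and luminescence is read 5 min later.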

The nature of experiment [11]: Primary fluorescence-based thiol-reactive (MSTI) qHTS assay for identification of artifact compounds. (AID 1845221). Note: nearly all actives have a fitted effect of over 65% in size. Note: potency is the fitted concentration of half-maximal effect. In a few lines: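 Probe: MSTI 4 uM, PBS pH 7.4, 2% DMSO. Incubation 1 h, RT, light-protected. Readout fluorescence 525/598 nm.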
The nature of experiment [12]: Primary redox qHTS assay for identification of artifact compounds. (AID 1845223). Note: potency is the fitted concentration of half-maximal effect. In a few lines: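 Redox-cycling detection via DTT (250 uM final) oxidation coupled to Amplex Red (25 uM)/HRP (250 mU/mL) in HBSS. 15 min preincubation plus 30 min after DTT, room temperature. Ex/Em 525/598 nm; 4-parameter Hill fit against DMSO and 10 uM DA3003.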

A number with no mark means an inactive call. Records with an inconclusive call do not appear. Calls of active or inactive are those of the source. Calls come from the whole dose curve; as a rule, active = well fitted curve in the direction sought with a large enough effect; inconclusive = small, poorly fitted or top-dose-only effect, or another doubt; inactive = no such curve, though single readings can be large; an effect the other way counts as inactive or inconclusive.

Sequence of Glutathione peroxidase 1 (Homo sapiens) (P07203 whole entry, looked up): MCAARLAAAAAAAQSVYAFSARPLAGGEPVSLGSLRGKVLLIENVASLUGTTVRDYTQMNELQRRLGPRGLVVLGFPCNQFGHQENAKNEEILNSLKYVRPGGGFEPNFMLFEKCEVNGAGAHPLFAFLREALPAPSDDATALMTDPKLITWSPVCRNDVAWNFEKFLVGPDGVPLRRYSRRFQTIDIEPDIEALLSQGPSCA
Sequence of Phospholipid hydroperoxide glutathione peroxidase GPX4 (Homo sapiens) (P36969 whole entry, looked up): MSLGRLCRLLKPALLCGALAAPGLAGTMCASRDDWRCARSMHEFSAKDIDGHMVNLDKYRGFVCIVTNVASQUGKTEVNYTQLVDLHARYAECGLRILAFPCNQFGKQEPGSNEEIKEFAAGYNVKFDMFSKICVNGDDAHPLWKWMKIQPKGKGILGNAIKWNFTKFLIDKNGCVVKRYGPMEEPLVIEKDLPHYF

On to `Nc1nc(=O)n([C@H]2C[C@H](O)[C@@H](CO)O2)cc1F`, for which the Potency entry in experiment [1], in experiment [2], in experiment [3] and in experiment [5] was “inactive” in each case. Besides, the Potency in [4] is 526 nM (active).

For `N#Cc1cc(NC(=O)Nc2nnc(-c3ccncc3)s2)ccc1-c1cn[nH]c1`, the Potency entry in experiment [2], in experiment [6], in [7], in [3], in [8] and in [5] was “inactive” throughout.

Take `Cn1c(Nc2ccc(C(F)(F)F)cc2)nc2cc(Oc3ccnc(-c4ncc(C(F)(F)F)[nH]4)c3)ccc21`: the Potency result in experiment [2] is “inactive”. For the same compound, the Potency in [6] was 18700 nM (active); in experiment [7] it was 662 nM (active); in experiment [8] it was 9350 nM (active); in experiment [4], 20900 nM (active); in [5], 16600 nM (active).

With `Cc1cc(Nc2ncc3c(n2)N(C)C(=O)N(c2cc(NC(=O)c4cccc(C(F)(F)F)c4)ccc2C)C3)n(C)n1`, in [2], the Potency result was “inactive”. Besides, the Potency was 418 nM (active) in experiment [6]; 209 nM (active) in experiment [7]; 662 nM (active) in experiment [3]; 833 nM (active) in experiment [8]; 743 nM (active) in experiment [4]; 935 nM (active) in [5].

Consider `NC(=NCCCCCCN=C(N)N=C(N)Nc1ccc(Cl)cc1)N=C(N)Nc1ccc(Cl)cc1`, for which the Potency entry in experiment [2] was “inactive”. The Potency in [6] was 16600 nM (active); in [7], 2640 nM (active); in experiment [3], 2640 nM (active); in experiment [8] it was 23500 nM (active); in experiment [4], 8330 nM (active).

For `C[C@H](O)[C@@H]1C(=O)N2C(C(=O)O)=C(S[C@@H]3CN[C@H](CNS(N)(=O)=O)C3)[C@@H](C)[C@@H]12`, the Potency result in experiment [2], in experiment [9], in experiment [6], in experiment [7], in experiment [3] and in experiment [4] was “inactive” in each case. The Potency result in [5] is “inactive”. The compound was called inactive in [10].

In the case of `CC(C)[C@H](CO)Nc1nc(Nc2cccc(Cl)c2)c2ncn(C(C)C)c2n1`, the Potency result in [2] and in experiment [8] was “inactive” each time. The Potency in experiment [6] is 16600 nM (active); in experiment [7], 18700 nM (active); in experiment [3] it was 23500 nM (active); in experiment [4] it was 23500 nM (active).

For the compound `Cc1ncc(-c2ccnc(Nc3ccc(S(C)(=O)=O)cc3)n2)n1C(C)C`, the Potency entry in experiment [2], in experiment [9], in experiment [11] and in experiment [12] was “inactive” each time. Moreover, the outcome in experiment [10] was inactive. Also, the Potency in experiment [6] was 2640 nM (active); in [7] it was 2350 nM (active); in [3] it was 2960 nM (active); in experiment [8] it was 2090 nM (active); in experiment [4], 2960 nM (active); in [5] it was 2960 nM (active).

As to `CC(C)n1cnc2c(NCCc3ccc(O)cc3)nc(-c3csc4ccccc34)nc21`, the Potency result in experiment [2], in [9], in [11] and in [12] was “inactive” each time. Moreover, the compound was called inactive in experiment [10]. Also, the Potency was 20900 nM (active) in [6], 5900 nM (active) in experiment [3] and 14800 nM (active) in experiment [4].

As for `CC(C)Oc1ccc(C(=O)N[C@H](CNC(=O)CN(C)C)Cc2ccc(-c3cn4cccc([C@H](C)O)c4n3)cc2)cc1Cl`, in experiment [1], the Potency entry is “inactive”. Moreover, the Potency in [6] is 148 nM (active); in experiment [8], 332 nM (active); in experiment [4] it was 935 nM (active); in experiment [5], 264 nM (active).

As to `Cc1coc2c1C(=O)C(=O)c1c-2ccc2c(C)cccc12`, the Potency result in experiment [2], in experiment [9], in experiment [8] and in experiment [5] was “inactive” throughout. Also, the Potency was 3360 nM (active) in experiment [11], 1060 nM (active) in experiment [12] and 16600 nM (active) in experiment [3]. Moreover, the result in experiment [10] was inactive.

Consider `Cn1cnc2c(F)c(Nc3ccc(Br)cc3F)c(C(=O)NOCCO)cc21`, for which the Potency result in [2], in experiment [9], in [11], in experiment [12], in experiment [6] and in experiment [7] was “inactive” in each case. The Potency entry in experiment [3] and in [4] was “inactive” each time. In addition, in experiment [10], the compound was classed as inactive. Further, the Potency in experiment [8] was 1050 nM (active); in experiment [5], 3.3 nM (active).

As for `N[C@H]1CN(c2c(F)cc3c(=O)c(C(=O)O)cn(C4C[C@@H]4F)c3c2Cl)CC12CC2` (some centres undefined), the Potency result in experiment [1], in experiment [9], in [11], in [12], in experiment [6] and in [7] was “inactive” each time. Further, the Potency entry in experiment [3], in [8], in experiment [4] and in [5] was “inactive” throughout. Further, the call in [10] was inactive.

With `Nc1ccn(C2CO[C@H](CO)O2)c(=O)n1` (some centres undefined), the Potency result in [2], in [9], in experiment [11], in experiment [12], in [6] and in experiment [3] was “inactive” each time. Further, the Potency entry in [8] and in experiment [5] was “inactive” each time. In addition, in experiment [10], the outcome was inactive.

With `Cn1cnc(=N)c2[nH]cnc21`, the Potency entry in [2] was “inactive”. Moreover, the Potency in experiment [6] was 148 nM (active); in [7], 132 nM (active); in [3] it was 526 nM (active); in experiment [8], 83.3 nM (active); in [4], 118 nM (active); in [5], 105 nM (active).

Consider `NC1=N[C@H]2[C@H](CS[C@H]2CCCCC(=O)O)N1`, for which the Potency entry in [1], in [6], in experiment [3], in [8] and in experiment [4] was “inactive” throughout.
